These results are taken from PMC7862700, “An all-to-all approach to the identification of sequence-specific readers for epigenetic DNA modifications on cytosine”.

What all share (experiment): DAPPL (digital affinity profiling via proximity ligation, sequencing); 10 mM Tris-HCl pH 7.5, 50 mM NaCl, 1 mM DTT, 4% glycerol, room temperature, 30 min; GST-TFs on glutathione beads, 16-mer random dsDNA library, 0.1% formaldehyde crosslink after washing; high values mean tight binding
Test [1] deals with T1, FLI1 (Homo sapiens, UniProt Q01543 1-452).
T1 sequence: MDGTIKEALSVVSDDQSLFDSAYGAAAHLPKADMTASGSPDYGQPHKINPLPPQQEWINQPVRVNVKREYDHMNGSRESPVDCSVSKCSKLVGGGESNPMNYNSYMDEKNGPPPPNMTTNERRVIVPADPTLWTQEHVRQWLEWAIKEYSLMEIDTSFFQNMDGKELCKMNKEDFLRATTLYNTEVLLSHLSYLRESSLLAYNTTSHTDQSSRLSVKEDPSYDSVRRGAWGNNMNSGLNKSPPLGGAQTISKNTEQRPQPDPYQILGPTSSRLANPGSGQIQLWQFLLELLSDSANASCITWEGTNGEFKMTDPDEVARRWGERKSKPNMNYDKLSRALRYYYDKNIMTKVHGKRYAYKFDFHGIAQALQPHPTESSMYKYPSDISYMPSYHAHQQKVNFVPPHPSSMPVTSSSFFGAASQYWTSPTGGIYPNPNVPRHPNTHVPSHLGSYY
The conditions noted are these: protein: recombinant; tags: N-terminal GST; dsDNA, one strand shown. In short, it runs like this:
(§1)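 In yeast, human transcription factors were expressed with a GST fusion, then pulled down on glutathione beads and given DNA barcodes. Pooled with a tag-only sample, they were exposed to 200 nmole of a 16-mer random double-stranded DNA library (Tris/NaCl/DTT/glycerol buffer, room temperature, 30 min), washed, crosslinked with 0.1% formaldehyde, proximity-ligated using BsaI/T4 ligase for 1 h at 37 °C, PCR-amplified and read on an Illumina NextSeq500. Each hexamer's frequency of reads for a factor, divided by the matching frequency for the tag-only sample, gives the binding signal.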

Test [2] concerns the target T2, ELK1 (Homo sapiens, UniProt P19419 1-428).
T2 sequence: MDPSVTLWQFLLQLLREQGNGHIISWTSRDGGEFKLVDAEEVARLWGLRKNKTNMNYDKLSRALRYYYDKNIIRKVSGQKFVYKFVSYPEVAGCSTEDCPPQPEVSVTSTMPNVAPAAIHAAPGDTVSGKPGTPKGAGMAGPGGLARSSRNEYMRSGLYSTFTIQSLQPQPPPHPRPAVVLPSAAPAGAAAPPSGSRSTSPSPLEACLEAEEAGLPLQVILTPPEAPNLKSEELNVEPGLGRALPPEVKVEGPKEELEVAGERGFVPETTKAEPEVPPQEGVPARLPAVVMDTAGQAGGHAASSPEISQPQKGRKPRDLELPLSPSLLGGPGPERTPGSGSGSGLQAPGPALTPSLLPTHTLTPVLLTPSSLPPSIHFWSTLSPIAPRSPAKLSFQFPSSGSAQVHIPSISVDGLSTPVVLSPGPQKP
Conditions: protein: recombinant; tags: N-terminal GST; dsDNA, one strand shown. The gist of the method:
as §1

In test [3] the target is T3, GABPA (Homo sapiens, UniProt Q06546 1-454).
T3 sequence: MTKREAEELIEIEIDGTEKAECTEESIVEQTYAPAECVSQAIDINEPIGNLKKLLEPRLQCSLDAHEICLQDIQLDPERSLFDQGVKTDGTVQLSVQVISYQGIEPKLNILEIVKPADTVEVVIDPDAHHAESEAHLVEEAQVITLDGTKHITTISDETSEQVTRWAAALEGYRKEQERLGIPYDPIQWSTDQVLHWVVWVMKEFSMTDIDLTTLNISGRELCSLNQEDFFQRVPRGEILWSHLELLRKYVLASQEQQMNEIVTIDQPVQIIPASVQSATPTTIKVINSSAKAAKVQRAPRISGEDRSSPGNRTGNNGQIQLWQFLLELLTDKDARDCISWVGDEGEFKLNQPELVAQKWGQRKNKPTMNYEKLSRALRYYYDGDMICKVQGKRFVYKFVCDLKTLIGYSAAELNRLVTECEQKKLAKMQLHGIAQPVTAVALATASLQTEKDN
Conditions: protein: recombinant; tags: N-terminal GST; dsDNA, one strand shown. The gist of the method:
as §1

For test [4], the target named is T4, ERG (Homo sapiens, UniProt P11308 1-479).
T4 sequence: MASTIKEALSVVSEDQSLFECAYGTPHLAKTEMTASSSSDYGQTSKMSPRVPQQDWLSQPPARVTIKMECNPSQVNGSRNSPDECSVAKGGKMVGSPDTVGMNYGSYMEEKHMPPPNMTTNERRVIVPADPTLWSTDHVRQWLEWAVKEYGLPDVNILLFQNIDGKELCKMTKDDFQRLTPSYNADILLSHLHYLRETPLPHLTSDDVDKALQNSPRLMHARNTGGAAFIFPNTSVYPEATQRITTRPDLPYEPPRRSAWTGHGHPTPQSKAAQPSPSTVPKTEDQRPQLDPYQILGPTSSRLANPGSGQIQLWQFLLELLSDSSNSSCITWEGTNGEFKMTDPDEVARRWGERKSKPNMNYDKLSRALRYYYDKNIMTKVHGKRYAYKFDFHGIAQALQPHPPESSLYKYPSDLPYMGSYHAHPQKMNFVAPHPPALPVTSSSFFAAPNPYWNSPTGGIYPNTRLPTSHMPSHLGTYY
The conditions noted are these: protein: recombinant; tags: N-terminal GST; dsDNA, one strand shown. The gist of the method:
as §1

For test [5], the target named is ELF1 (Homo sapiens, UniProt P32519 1-619). Conditions: protein: recombinant; tags: N-terminal GST; dsDNA, one strand shown. In short, it runs like this: as §1
Chain of ELF1 (P32519 whole entry): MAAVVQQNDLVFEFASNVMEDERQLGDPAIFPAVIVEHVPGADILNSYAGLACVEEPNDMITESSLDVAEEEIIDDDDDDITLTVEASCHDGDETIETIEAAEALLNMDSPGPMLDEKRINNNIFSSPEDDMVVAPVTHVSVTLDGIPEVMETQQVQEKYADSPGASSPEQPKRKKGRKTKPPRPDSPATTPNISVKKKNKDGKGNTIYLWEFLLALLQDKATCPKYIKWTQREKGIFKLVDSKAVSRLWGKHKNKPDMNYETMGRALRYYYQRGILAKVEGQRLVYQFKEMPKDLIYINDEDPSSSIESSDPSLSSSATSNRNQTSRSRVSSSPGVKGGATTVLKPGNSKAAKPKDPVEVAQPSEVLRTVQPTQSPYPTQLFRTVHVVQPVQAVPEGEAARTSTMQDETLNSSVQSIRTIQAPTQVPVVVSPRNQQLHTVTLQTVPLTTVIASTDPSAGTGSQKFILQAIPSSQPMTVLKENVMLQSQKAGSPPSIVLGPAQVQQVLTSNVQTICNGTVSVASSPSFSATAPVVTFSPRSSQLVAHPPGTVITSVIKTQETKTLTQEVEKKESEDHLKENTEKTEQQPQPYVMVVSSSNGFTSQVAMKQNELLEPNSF
For test [6], the target named is T5, EHF (Homo sapiens, UniProt Q9NZC4 1-300).
T5 sequence: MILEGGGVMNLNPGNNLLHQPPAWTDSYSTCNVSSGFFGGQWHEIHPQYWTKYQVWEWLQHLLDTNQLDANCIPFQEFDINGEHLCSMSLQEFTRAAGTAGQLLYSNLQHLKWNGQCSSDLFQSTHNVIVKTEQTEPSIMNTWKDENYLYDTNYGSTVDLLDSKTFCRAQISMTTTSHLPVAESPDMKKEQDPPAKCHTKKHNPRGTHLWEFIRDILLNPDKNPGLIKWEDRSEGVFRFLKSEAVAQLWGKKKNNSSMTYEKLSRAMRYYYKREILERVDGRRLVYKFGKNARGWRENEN
Conditions: protein: recombinant; tags: N-terminal GST; dsDNA, one strand shown. The gist of the method: as §1

The target in test [7] is SPI1 (Homo sapiens, UniProt P17947 1-270). The conditions noted are these: protein: recombinant; tags: N-terminal GST; dsDNA, one strand shown. The gist of the method: as §1
The target in test [8] is SPIB (Homo sapiens, UniProt Q01892 1-262). Conditions: protein: recombinant; tags: N-terminal GST; dsDNA, one strand shown. In short, it runs like this:
as §1

The target in test [9] is T6, ELK3 (Homo sapiens, UniProt P41970 1-407).
T6 sequence: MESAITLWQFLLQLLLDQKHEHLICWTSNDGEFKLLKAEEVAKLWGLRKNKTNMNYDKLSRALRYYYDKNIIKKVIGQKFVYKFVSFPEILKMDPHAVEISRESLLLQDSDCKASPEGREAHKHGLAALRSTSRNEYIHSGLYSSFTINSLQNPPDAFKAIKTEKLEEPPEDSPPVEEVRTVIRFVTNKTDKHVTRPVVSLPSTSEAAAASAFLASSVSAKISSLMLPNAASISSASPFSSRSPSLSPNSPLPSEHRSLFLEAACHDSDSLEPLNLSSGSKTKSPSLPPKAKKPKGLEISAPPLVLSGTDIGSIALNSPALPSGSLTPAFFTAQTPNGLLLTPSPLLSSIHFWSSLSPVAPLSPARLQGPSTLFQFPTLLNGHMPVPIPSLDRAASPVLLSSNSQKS
The conditions noted are these: protein: recombinant; tags: N-terminal GST; dsDNA, one strand shown. The gist of the method: as §1

Test [10] addresses T7, FEV (Homo sapiens, UniProt Q99581 1-238).
T7 sequence: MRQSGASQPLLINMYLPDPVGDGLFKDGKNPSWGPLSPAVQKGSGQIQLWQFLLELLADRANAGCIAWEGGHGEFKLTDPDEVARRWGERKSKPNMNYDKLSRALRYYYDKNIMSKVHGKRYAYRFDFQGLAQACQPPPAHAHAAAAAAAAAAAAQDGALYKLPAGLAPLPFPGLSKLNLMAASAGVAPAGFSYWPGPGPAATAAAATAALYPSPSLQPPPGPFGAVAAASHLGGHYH
Conditions: protein: recombinant; tags: N-terminal GST; dsDNA, one strand shown. The gist of the method:
as §1

In test [11] the target is ETV5 (Homo sapiens, UniProt P41161 1-510). The conditions noted are these: protein: recombinant; tags: N-terminal GST; dsDNA, one strand shown. The gist of the method:
as §1

The target of test [12] is HSF1 (Homo sapiens, UniProt Q00613 1-529). Conditions: protein: recombinant; tags: N-terminal GST; chain copies: 3; dsDNA, one strand shown. In short, it runs like this: as §1
Chain of HSF1 (Q00613 whole entry): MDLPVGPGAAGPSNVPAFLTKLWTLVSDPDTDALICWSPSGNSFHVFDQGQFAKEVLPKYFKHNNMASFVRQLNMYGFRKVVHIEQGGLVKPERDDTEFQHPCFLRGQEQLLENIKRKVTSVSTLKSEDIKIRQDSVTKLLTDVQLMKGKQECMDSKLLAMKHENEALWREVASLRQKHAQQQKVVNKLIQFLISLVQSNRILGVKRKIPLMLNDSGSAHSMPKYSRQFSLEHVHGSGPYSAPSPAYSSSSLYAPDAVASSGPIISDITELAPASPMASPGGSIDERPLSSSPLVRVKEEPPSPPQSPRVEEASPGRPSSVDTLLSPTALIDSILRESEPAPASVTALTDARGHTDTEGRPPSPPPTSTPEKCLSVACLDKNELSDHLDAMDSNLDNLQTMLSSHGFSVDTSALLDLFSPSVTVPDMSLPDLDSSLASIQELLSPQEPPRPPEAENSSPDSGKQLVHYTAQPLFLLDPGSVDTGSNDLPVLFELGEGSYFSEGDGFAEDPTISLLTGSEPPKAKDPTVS
Test [13] deals with T8, SPIC (Homo sapiens, UniProt Q8N5J4 1-248).
T8 sequence: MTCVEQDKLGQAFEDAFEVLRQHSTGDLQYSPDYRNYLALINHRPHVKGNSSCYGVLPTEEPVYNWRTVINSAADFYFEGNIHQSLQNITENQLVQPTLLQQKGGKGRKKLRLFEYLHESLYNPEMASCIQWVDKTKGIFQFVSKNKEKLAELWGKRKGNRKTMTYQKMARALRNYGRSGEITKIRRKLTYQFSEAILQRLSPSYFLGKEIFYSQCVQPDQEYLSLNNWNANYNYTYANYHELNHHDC
The conditions noted are these: protein: recombinant; tags: N-terminal GST; dsDNA, one strand shown. In short, it runs like this: as §1

Test [14] concerns the target ELF4 (Homo sapiens, UniProt Q99607 1-663). Conditions: protein: recombinant; tags: N-terminal GST; dsDNA, one strand shown. The gist of the method:
as §1

In test [15] the target is T9, ELK4 (Homo sapiens, UniProt P28324-2 1-405).
T9 sequence: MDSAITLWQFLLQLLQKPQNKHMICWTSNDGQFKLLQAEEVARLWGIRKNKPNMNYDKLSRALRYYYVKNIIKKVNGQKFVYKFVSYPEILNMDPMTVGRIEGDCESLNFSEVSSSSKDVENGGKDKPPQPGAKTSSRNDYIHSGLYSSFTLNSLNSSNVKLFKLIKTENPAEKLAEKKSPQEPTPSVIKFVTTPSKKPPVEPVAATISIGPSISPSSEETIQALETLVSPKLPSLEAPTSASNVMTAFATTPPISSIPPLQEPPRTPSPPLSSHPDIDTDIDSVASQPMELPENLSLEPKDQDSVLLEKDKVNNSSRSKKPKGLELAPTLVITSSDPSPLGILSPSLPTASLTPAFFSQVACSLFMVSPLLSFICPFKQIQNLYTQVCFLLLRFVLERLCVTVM
Conditions: protein: recombinant; tags: N-terminal GST; dsDNA, one strand shown. In short, it runs like this:
as §1

The target in test [16] is T10, ETV2 (Homo sapiens, UniProt O00321 1-342).
T10 sequence: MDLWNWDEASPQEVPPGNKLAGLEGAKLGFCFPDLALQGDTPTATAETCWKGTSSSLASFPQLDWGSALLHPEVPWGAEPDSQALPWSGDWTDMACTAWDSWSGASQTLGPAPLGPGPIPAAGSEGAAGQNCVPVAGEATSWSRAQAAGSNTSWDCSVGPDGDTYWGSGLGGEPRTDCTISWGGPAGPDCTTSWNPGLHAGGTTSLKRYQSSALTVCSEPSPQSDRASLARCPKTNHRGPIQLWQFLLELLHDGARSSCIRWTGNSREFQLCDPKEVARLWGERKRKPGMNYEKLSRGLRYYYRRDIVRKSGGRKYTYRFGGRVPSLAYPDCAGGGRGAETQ
Conditions: protein: recombinant; tags: N-terminal GST; dsDNA, one strand shown. The gist of the method:
as §1

Test [17] deals with T11, ELF3 (Homo sapiens, UniProt P78545 1-371).
T11 sequence: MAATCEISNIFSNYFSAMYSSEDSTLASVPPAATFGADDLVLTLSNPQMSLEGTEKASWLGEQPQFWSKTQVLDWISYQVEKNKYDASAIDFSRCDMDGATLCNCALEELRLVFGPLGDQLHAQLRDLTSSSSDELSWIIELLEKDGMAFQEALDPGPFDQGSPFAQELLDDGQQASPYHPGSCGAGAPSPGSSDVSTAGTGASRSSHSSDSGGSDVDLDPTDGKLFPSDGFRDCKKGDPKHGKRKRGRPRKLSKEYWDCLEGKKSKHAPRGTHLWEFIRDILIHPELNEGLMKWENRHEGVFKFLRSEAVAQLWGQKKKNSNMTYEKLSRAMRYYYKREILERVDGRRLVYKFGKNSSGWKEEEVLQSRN
Conditions: protein: recombinant; tags: N-terminal GST; dsDNA, one strand shown. The gist of the method:
as §1

In test [18] the target is CRX (Homo sapiens, UniProt O43186 1-299). Conditions: protein: recombinant; tags: N-terminal GST; dsDNA, one strand shown. The gist of the method:
as §1

In test [19] the target is ETV1 (Homo sapiens, UniProt P50549 1-477). The conditions noted are these: protein: recombinant; tags: N-terminal GST; dsDNA, one strand shown. In short, it runs like this:
as §1

Chain of SPIB (Q01892 whole entry): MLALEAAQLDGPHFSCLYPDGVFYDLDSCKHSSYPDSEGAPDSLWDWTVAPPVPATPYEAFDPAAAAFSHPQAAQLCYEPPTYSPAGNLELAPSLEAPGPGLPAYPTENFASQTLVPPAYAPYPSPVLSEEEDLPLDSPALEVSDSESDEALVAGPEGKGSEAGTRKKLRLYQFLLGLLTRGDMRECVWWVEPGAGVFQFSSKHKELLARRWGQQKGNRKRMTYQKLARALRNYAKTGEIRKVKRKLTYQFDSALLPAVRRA
Chain of ETV5 (P41161 whole entry): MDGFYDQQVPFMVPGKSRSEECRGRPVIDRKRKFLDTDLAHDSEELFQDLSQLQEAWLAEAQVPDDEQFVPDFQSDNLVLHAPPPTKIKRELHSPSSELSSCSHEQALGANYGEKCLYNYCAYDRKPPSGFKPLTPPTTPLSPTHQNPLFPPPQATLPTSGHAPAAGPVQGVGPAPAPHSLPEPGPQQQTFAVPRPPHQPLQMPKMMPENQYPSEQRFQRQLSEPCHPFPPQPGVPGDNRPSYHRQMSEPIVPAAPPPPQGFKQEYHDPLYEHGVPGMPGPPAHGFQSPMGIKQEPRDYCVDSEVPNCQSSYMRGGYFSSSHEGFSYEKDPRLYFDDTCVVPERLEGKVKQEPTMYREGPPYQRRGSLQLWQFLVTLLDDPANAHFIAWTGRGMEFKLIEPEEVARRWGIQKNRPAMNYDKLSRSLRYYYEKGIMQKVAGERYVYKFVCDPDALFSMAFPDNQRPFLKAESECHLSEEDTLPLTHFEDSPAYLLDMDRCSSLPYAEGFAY
Chain of ELF4 (Q99607 whole entry): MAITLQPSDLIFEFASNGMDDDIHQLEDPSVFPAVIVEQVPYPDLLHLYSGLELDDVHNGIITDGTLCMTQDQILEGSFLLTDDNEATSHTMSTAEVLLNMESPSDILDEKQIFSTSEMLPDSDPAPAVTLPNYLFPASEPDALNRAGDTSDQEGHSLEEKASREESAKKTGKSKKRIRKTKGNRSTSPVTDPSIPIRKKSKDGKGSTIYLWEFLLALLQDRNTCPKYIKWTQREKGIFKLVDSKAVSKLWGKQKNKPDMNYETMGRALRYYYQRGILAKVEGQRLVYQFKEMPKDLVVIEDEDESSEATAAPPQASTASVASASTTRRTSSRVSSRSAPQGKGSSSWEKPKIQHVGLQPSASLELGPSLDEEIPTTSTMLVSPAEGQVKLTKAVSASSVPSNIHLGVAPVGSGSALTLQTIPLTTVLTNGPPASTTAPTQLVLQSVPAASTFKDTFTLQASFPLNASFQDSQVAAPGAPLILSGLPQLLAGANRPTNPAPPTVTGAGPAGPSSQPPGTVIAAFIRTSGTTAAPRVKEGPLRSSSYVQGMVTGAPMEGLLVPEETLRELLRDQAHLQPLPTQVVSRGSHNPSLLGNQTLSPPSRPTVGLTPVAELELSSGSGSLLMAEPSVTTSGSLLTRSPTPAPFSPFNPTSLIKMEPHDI
Chain of ETV1 (P50549 whole entry): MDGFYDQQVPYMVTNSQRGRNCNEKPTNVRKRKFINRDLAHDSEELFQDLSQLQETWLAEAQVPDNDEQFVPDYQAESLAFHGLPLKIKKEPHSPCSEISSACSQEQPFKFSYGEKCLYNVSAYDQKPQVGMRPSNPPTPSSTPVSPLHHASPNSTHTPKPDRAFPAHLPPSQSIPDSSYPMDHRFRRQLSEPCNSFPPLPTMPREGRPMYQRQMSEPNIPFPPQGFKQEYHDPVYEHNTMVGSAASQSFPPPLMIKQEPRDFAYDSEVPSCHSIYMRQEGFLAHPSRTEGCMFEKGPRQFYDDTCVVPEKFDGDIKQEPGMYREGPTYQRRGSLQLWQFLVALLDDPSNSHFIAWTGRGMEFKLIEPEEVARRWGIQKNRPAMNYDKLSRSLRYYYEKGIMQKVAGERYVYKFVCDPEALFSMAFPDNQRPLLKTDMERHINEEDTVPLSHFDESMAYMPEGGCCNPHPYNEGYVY
Chain of CRX (O43186 whole entry): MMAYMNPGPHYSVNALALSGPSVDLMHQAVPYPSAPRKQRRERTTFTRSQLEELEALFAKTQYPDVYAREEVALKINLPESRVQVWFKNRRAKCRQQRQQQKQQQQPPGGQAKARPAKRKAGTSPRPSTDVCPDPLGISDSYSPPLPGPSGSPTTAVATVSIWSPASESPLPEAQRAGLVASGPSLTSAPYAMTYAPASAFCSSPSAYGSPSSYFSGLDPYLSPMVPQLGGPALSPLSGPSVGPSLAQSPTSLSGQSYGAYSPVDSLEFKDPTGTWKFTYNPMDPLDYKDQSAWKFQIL

Take CGATCC: the binding signal is 1.26 fold enrichment (6-mer frequency, TF over GST control) in test [1]; 1.14 fold enrichment (6-mer frequency, TF over GST control) in test [2]; 1.19 fold enrichment (6-mer frequency, TF over GST control) in test [3]; 1.21 fold enrichment (6-mer frequency, TF over GST control) in test [4]; 1.27 fold enrichment (6-mer frequency, TF over GST control) in test [5]; 1.22 fold enrichment (6-mer frequency, TF over GST control) in [6]. For the same sequence, the binding signal in test [7] is 1.25 fold enrichment (6-mer frequency, TF over GST control); in [8], 1.22 fold enrichment (6-mer frequency, TF over GST control); in [9], 1.38 fold enrichment (6-mer frequency, TF over GST control); in test [10], 1.2 fold enrichment (6-mer frequency, TF over GST control); in test [11], 1.19 fold enrichment (6-mer frequency, TF over GST control); in [12] it was 1.31 fold enrichment (6-mer frequency, TF over GST control). Moreover, the binding signal in test [13] is 1.11 fold enrichment (6-mer frequency, TF over GST control); in [14], 1.21 fold enrichment (6-mer frequency, TF over GST control); in test [15], 1.11 fold enrichment (6-mer frequency, TF over GST control); in test [16], 1.19 fold enrichment (6-mer frequency, TF over GST control); in [17], 1.08 fold enrichment (6-mer frequency, TF over GST control); in test [18], 1.27 fold enrichment (6-mer frequency, TF over GST control). Moreover, in test [19], the binding signal is 1.25 fold enrichment (6-mer frequency, TF over GST control).
